# Source: the supplement of paper PMC9844399
# Test system: HeLa
# Assay: MALAT1 nuclear FISH intensity, robust Z-score vs DMSO; higher = more nuclear MALAT1 lncRNA, active = -3 or less
# Conditions: 10 µM; 6 h
# 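Further: High-content confocal imaging of branched-DNA amplified FISH in 384-well plates, Hoechst-defined nuclei, score is well value minus plate DMSO median over DMSO robust SD, four wells per compound.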
row,SMILES,MALAT1 nuclear FISH intensity
1,CCCCC/C=C\C=C\[C@H](CCCCCCCC(=O)O)OO,-0.884 (inactive)
2,O[C@H]1[C@H](O)[C@@H](O)CN2CC[C@H](O)[C@H]12 [Castanospermine],-1.1 (inactive)
3,N#CC(C#N)=Cc1cc(O)c(O)c([N+](=O)[O-])c1 [Tyrphostin AG1288],0.0609 (inactive)
4,CC(=O)c1c(O)c(C)c(O)c(Cc2c(O)c3c(c(C(=O)/C=C/c4ccccc4)c2O)OC(C)(C)C=C3)c1O [Rottlerin],-1.37 (inactive)
5,C[C@H](CCC(=O)O)C[C@H](C)C[C@H](C)C(=O)/C=C(\O)[C@H](C)C[C@H](C)C/C=C/[C@@H](C)[C@@H](O)[C@@H](C)[C@@H](O)C[C@@H]1CC[C@@](C)([C@H]2CC[C@@](C)([C@@H](C)O)O2)O1 [Ionomycin],0.165 (inactive)
6,C=C(C)[C@H]1Cc2c(ccc3c2O[C@@H]2COc4cc(OC)c(OC)cc4[C@@H]2C3=O)O1 [Rotenone],-0.366 (inactive)
7,COc1ccc(C[C@H]2NC[C@H](O)[C@H]2OC(C)=O)cc1 [Anisomycin],4.99 (inactive)
8,CCOC(=O)CN1C(=O)CC(C[C@@H](O)C2C[C@@H](C)C[C@H](C)C2=O)CC1=O (stereo not given in full) [Cycloheximide-N-ethylethanoate],-0.0786 (inactive)
9,C=CCN1C[C@H](C(=O)N(CCCN(C)C)C(=O)NCC)C[C@@H]2c3cccc4[nH]cc(c34)C[C@H]21 [Cabergoline],-1.84 (inactive)
10,CCCCCCCCCCCCCC(=O)O[C@@H]1[C@@H](C)[C@@]2(O)[C@@H](C=C(CO)C[C@]3(O)C(=O)C(C)=C[C@@H]23)[C@@H]2C(C)(C)[C@]12OC(C)=O [Phorbol 12-myristate 13-acetate],1.8 (inactive)
